About 31,000 (8.9%) of roughly 350,000 compounds were called active. Another 15% or so got no clear call; they are omitted. Calls come from the whole dose curve; as a rule, active = well fitted inhibition curve with a large enough effect; inconclusive = small, poorly fitted or top-dose-only effect; inactive = no such curve, though single readings can be large or run the other way. The entries come from a sample that favours actives as a whole.
target: Histone-lysine N-methyltransferase EHMT2 (Homo sapiens) (UniProt Q96KQ7); assay: qHTS Assay for Inhibitors of Histone Lysine Methyltransferase G9a; settings: G9a H3K9 monomethylation, AlphaScreen, 2 h; series mostly up to 59 µM; activity, negative = inhibition: at the top concentration; note: nearly all actives have a fitted effect of over 75% in size
Procedure, shortened: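 AlphaScreen read-out: biotin-H3K9 peptide (500 nM) methylation by 20 nM enzyme with 20 uM SAM, 2 h at room temperature after 15 min compound preincubation; anti-monomethyl H3K9 antibody plus donor/acceptor beads, 10 min dark.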
% is set by controls: 0 for no effect and ±100 for the full control effect; potency is the fitted concentration of half-maximal effect.

Chain of Histone-lysine N-methyltransferase EHMT2 (Homo sapiens) (Q96KQ7 913-1193 limits assumed): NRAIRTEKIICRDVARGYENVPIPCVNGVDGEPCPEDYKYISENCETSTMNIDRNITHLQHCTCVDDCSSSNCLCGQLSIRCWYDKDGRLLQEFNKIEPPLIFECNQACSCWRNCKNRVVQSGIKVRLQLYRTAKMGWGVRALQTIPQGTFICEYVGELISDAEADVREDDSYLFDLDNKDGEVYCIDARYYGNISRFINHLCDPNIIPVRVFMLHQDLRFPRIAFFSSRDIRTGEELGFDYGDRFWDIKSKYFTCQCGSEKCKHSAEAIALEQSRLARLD

Row | SMILES | activity, negative = inhibition | Potency
1 | O=C(COC(=O)Cc1c[nH]c2ccccc12)NCCc1ccccc1 | -36.1% [at 102 µM] (inactive) | 
2 | O=C1CC(c2ccccc2)CC(O)=C1C=NCCN1CCOCC1 (stereo not given) |  | 12.6 µM (active)
3 | NNc1nnc(NN)c2ccccc12 |  | 25.1 µM (active)
4 | O=C(Nc1cc(Cl)cc(Cl)c1)C(NCCCO)c1ccccc1 (stereo not given) | 1.16% [at 102 µM] (inactive) | 
5 | COc1ccccc1N1CCN(c2ncnc3onc(-c4cccc(Cl)c4)c23)CC1 | 5.72% (inactive) | 
6 | CC(NC(=O)Nc1cccc([N+](=O)[O-])c1)c1ccc2c(c1)OCO2 (stereo not given) | -49.8% [at 102 µM] (inactive) | 
7 | COC(=O)c1ccc(NCC(=O)N2CCCCCC2)cc1 | 55% [at 102 µM] (inactive) | 
8 | Cc1ccc(NC(=O)Nc2cc(-c3ccccc3)nn2C)cc1Cl | 4.64% [at 102 µM] (inactive) | 
9 | Cc1csc(NC(=O)CSc2nc(=O)n(CCCN(C)C)c3c2CCC3)n1 | -47% [at 102 µM] (inactive) | 
10 | O=C(COC(=O)c1ccccc1C(=O)N1CCN(c2ccccc2)CC1)NCc1ccccc1 | 2.03% [at 102 µM] (inactive) | 
11 | COc1ccc(N=Nc2ccc(O)c(P(=O)(c3ccccc3)c3ccccc3)c2)cc1 | 4.01% [at 102 µM] (inactive) | 
12 | Cc1cc(C)cc(OCC(=O)Nc2nc(-c3ccc(F)cc3)ns2)c1 | -6.17% (inactive) | 
13 | Cc1cn(C)c(CC(=O)NCc2ccc(Cl)cc2)c1C(=O)O | 5.99% (inactive) | 
14 | COc1ccc(C(=O)Nc2ccccc2C(=O)NCc2ccco2)cc1 | 20.2% [at 102 µM] (inactive) | 
15 | FC(F)(F)c1cc(Nc2nc3ccccc3c3nncn23)ccc1Cl | 21.7% (inactive) | 
16 | COc1ccccc1C(=O)N(Cc1ccc(C)o1)C1CCS(=O)(=O)C1 (stereo not given) | 76.1% [at 102 µM] (inactive) | 
17 | O=C(c1cn(-c2ccccc2)nc1-c1cccnc1)N1CCN(S(=O)(=O)c2ccccc2F)CC1 | -2.44% [at 12.7 µM] (inactive) | 
18 | COc1ccccc1-c1nc(C#N)c(N2CCC(C(N)=O)CC2)o1 | -5.97% [at 102 µM] (inactive) | 
19 | COC(=O)c1cc(Oc2ccc(S(=O)(=O)N3CCOCC3)cc2[N+](=O)[O-])cc(C(=O)OC)c1 | 19.1% [at 12.7 µM] (inactive) | 
20 | Cn1c(C(=O)N2CCCC(C(=O)NCc3ccccc3)C2)cc2sccc21 (stereo not given) | -0.912% (inactive) | 

Row | SMILES | activity, negative = inhibition | Potency
21 | Cc1ccc(CSCC2Nc3ccc(C(=O)N4CCN(c5ccc(F)cc5)CC4)cc3NC2=O)cc1 (stereo not given) |  | 2.24 µM (active)
22 | CCCc1nn2c(=O)cc(COC(=O)c3ccc(NC(=O)C(C)Oc4ccccc4)cc3)nc2s1 (stereo not given) | 12.4% (inactive) | 
23 | COc1ccc(CC(=O)Nc2nc(-c3ccc(F)c(F)c3)cs2)cc1OC | -13.8% [at 102 µM] (inactive) | 
24 | COc1cccc(C2c3[nH]c4ccccc4c3CCN2Cc2cccc(C)n2)c1 (stereo not given) |  | 44.7 µM (active)
25 | CCc1ccc(NC(=O)CSc2nnc(-c3cnccn3)n2Cc2ccco2)cc1 | -31.5% [at 12.7 µM] (inactive) | 
26 | CCOc1ccc(S(=O)(=O)Nc2ccc(OC)nc2)cc1 | 20.7% [at 102 µM] (inactive) | 
27 | O=C(c1cccnc1NCc1ccccc1)N1CCOCC1 | -30.2% (inactive) | 
28 | CCN(CC)S(=O)(=O)c1nnc(NC(=O)COc2ccccc2Cl)s1 |  | 2.82 µM (active)
29 | CC1CCN(C(=O)COC(=O)c2cc(=O)[nH]c3ccccc23)CC1 | -8.14% [at 12.7 µM] (inactive) | 
30 | O=C(c1ccco1)n1nc(-c2ccc(Cl)cc2)nc1NCc1ccccc1 | -2.33% (inactive) | 
31 | CC(=O)N1CCOc2ccc(S(=O)(=O)N3CCN(c4cccc(C(F)(F)F)c4)CC3)cc21 | 2.97% [at 102 µM] (inactive) | 
32 | COc1ccc(C(=O)NCc2ccc(Cl)cc2)cc1S(=O)(=O)N1CCCC1 | -2.17% [at 12.7 µM] (inactive) | 
33 | OCCNc1nc(Nc2ccc(Cl)c(Cl)c2)nc2ccccc12 |  | 50.1 µM (active)
34 | Cc1ccc(NC(=O)c2c(NC(=O)CCC(=O)O)sc3c2CCCCC3)cc1 |  | 28.2 µM (active)
35 | CCOC(=O)c1c(NC(=O)NC(C)(C)C)sc2c1CCN(C)C2 | 7.1% [at 102 µM] (inactive) | 
36 | COc1ccc(/C=C2\SC(=S)N(CCC(=O)Nc3cccc(C(=O)O)c3)C2=O)cc1OC | -17.4% [at 102 µM] (inactive) | 
37 | COc1ccc(OC)c(S(=O)(=O)Nc2c(C)nn(C)c2C)c1 | 3.63% [at 12.7 µM] (inactive) | 
38 | CCc1cccc2c(C=C(C#N)C#N)cn(CC(=O)N3CCCCC3)c12 |  | 44.7 µM (active)
39 | O=C(NCc1ccccc1)c1ccc2c(c1)nc1n2CCCCC1 | 14.7% (inactive) | 
40 | CCOC(=O)N1CCN(S(=O)(=O)c2ccc3c(c2)C(C)C(=O)N3)CC1 (stereo not given) | 14.1% [at 12.7 µM] (inactive) | 

Row | SMILES | activity, negative = inhibition | Potency
41 | Cc1ccc2nc(S(=O)(=O)O)[nH]c2c1 |  | 89.1 µM (active)
42 | NC(=O)Cc1ccc2c(c1)[nH]c1ccccc12 | 15.3% [at 102 µM] (inactive) | 
43 | COCCNC(=O)c1ccc2c(c1)N=C(C)c1cc(C)ccc1S2 | -33.8% (inactive) | 
44 | COc1ccc(-n2c(=O)c3c(c4cc(OC)ccc4n3C)n(Cc3cccc(C)c3)c2=O)cc1 | 2.9% (inactive) | 
45 | Cc1cccc(NC(=O)CSc2nc(-c3ccco3)cc(C(F)(F)F)n2)c1C | 8.51% (inactive) | 
46 | O=C1C(Cl)=C(N2CCOCC2)C(=O)N1c1ccccc1 | 3.23% [at 2.33 µM] (inactive) | 
47 | CC(C)Nc1nnc(SCC(=O)/C=C2\N(C)c3ccccc3C2(C)C)s1 | -11.2% (inactive) | 
48 | COc1ccc(OC)c(-c2csc(NC(=O)COC(=O)C3CC3)n2)c1 | -10.3% (inactive) | 
49 | CCOC(=O)c1ccc(NC(=O)c2ccc(NC(=O)C3CCCO3)cc2)cc1 (stereo not given) | 10.1% [at 102 µM] (inactive) | 
50 | O=[N+]([O-])c1ccc(O)c(/C=N/Nc2ccccc2[N+](=O)[O-])c1 |  | 20 µM (active)
51 | COc1ccc2oc(C(=O)OCC(=O)N(CC(C)C)c3c(N)n(Cc4ccccc4)c(=O)[nH]c3=O)c(C)c2c1 |  | 39.8 µM (active)
52 | O=C(CCCCCn1c(=O)[nH]c2ccccc2c1=O)NCCc1c[nH]c2ccccc12 | -11.9% [at 0.0925 µM] (inactive) | 
53 | COc1ccc2c(C)cc(SCC(=O)NCC3CCCO3)nc2c1 (stereo not given) | 17.7% [at 2.33 µM] (inactive) | 
54 | O=C1c2ccccc2NC(c2ccc(-c3cccc(Cl)c3)o2)N1O (stereo not given) | 25.2% [at 12.7 µM] (inactive) | 
55 | O=C(Cc1ccccc1)Nc1ccc(C(=O)Nc2ccccc2C(=O)O)cc1 | 21.8% [at 102 µM] (inactive) | 
56 | CCCCN(C)S(=O)(=O)c1ccc(C(=O)Nc2sc3c(c2C(N)=O)CC(C)(C)NC3(C)C)cc1 | 8.97% (inactive) | 
57 | CCN(CC)c1ccc2cc(C(N)=O)/c(=N\NC(=O)c3ccncc3)oc2c1 | -44.1% [at 102 µM] (inactive) | 
58 | O=C(NCc1ccccn1)c1c(O)c2c([nH]c1=O)CCCC2 | 13.7% (inactive) | 
59 | O=C(O)c1n[nH]nc1-c1ccccc1 |  | 3.55 µM (active)
60 | COc1ccc2nc(SCc3ccccc3)nc(C)c2c1 | 285% (inactive) | 
